# Data taken from PubChem BioAssay (EPA / NIEHS).
# Records with an inconclusive call do not appear. Where a structure was tested more than once in an assay, its records may differ in their call. The source made the active and inactive calls. How the source made its calls, unless noted: active means hit-call score of the fitted dose curve at least 0.9, where 1 is the maximum; inconclusive means response in the unintended direction; inactive means score below 0.9.
# Columns and labels:
# [1] = tested on: Thyroperoxidase (TPO), gene 54314; test: CCTE_Simmons_AUR_rTPO: CCTE's Amplex UltraRed Assay for Thyroperoxidase (TPO) Inhibition, Simmons Lab (AID 2283662);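 on AC50: potency for loss of signal meaning inhibition of peroxidase activity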
# Outline: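 Rat thyroid microsomes (5 ug protein) were incubated with test compound (8 concentrations, 5 nM–87.5 uM final, 0.5% DMSO), 25 uM Amplex UltraRed and 300 uM H2O2 in 200 mM phosphate buffer for 30 min at 37C in the dark; fluorescence read at 544/590 nm.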
# [2] = CEETOX_H295R_MTT_cell_viability: Viability Assessment in the CeeTox HT-H295R MTT Assay (AID 2283718; active means hit-call score of the fitted dose curve at least 0.9, where 1 is the maximum; inactive means score below 0.9;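 on AC50: curve fitted both ways so AC50 may mark viability loss or gain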)
# Outline: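 Human H295R adrenal cells, prestimulated 48 h with 10 uM forskolin, were exposed 48 h to chemicals in 0.1% DMSO. Viability was measured in the same wells by MTT (0.5 mg/ml, 4 h, 37 C), absorbance 570/650 nm, as percent of controls.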
# [3] = target: Luciferin 4-monooxygenase (Photinus pyralis) (UniProt P08659); test: CCTE_Simmons_QuantiLum_inhib_2: CCTE's Firefly Luciferase Inhibition Assay, Simmons Lab (AID 2283767);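 on AC50: potency for inhibitors that lower luciferase luminescence relative to DMSO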
# Sequence of Luciferin 4-monooxygenase (Photinus pyralis) (P08659 whole entry, looked up): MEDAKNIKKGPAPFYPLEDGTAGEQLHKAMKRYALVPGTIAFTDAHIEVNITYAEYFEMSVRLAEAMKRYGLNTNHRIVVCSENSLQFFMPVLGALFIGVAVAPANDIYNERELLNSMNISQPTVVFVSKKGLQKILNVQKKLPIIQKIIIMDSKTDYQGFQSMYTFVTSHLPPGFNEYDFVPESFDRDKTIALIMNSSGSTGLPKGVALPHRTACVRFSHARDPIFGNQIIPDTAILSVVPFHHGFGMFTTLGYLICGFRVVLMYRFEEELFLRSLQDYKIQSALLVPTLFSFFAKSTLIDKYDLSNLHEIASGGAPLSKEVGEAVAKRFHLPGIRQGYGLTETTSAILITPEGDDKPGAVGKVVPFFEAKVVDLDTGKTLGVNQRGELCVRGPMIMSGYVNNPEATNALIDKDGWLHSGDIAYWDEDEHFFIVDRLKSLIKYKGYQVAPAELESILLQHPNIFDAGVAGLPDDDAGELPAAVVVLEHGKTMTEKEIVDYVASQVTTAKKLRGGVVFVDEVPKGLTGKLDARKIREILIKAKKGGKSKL
# Outline: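 Recombinant firefly luciferase (5 ng/well, 200 mM potassium phosphate with 1 mg/ml BSA) was exposed to 8 concentrations from 5 nM to 87.5 uM (final, 0.5% DMSO) for 30 min at 37C in the dark. Loss of luminescence versus DMSO was read after injecting D-luciferin/ATP-analogue reagent.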
# [4] = ACEA_AR_agonist_AUC_viability: ACEA Biosciences xCELLigence Real-Time Cell Analysis on Androgen Receptor Agonism for Viability (AID 2283775);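 on AC50: viability read 80 hours after compound addition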
# Outline: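 Read-out is area under the impedance curve at 80 h post-dose in 22Rv1 cells, with DMSO as baseline and signal loss taken as reduced viability. Compounds ran in duplicate from 100 uM final.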
# [5] = ACEA_AR_antagonist_AUC_viability: ACEA Biosciences xCELLigence Real-Time Cell Analysis on Androgen Receptor Antagonism for Viability (AID 2283776);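 further: 22Rv1 human prostate cancer cells growing on impedance electrode plates; area under impedance growth curve at 80 h after dosing as viability; hits lower the growth signal relative to DMSO meaning cytotoxicity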
# Outline: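 Impedance read-out (RT-CES): area under growth curve at 80 h post-dose, loss of signal scored vs DMSO baseline. 22Rv1 cells; 8-pt 1:4 series, top 100 uM final, ≤0.5% DMSO; biological duplicate.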
# [6] = Tanguay_ZF_120hpf_TRUN_legacy: (Legacy) Oregon State University Tanguay Lab 120 Hour Post-fertilization zebrafish Assay for Truncated Body (AID 2283655)
# Outline: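 Truncated body is recorded as a binary endpoint at 120 hpf by brightfield imaging of wild-type 5D larvae. Exposure runs statically from 6 hpf at 28C with 0.64% DMSO; embryos dying earlier are not scored.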
# [7] = Tanguay_ZF_120hpf_NC_legacy: (Legacy) Oregon State University Tanguay Lab 120 Hour Post-fertilization zebrafish Assay for Notochord and Tail Malformation (AID 2283656)
# Outline: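 Dechorionated 5D zebrafish, 1/well from 6 hpf; static exposure to 120 hpf, 28C, sealed, dark; final DMSO 0.64% v/v. NC scored binary (present/absent); dead embryos not scored. Fit vs DMSO baseline, gain direction.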
# [8] = Tanguay_ZF_120hpf_TR_legacy: (Legacy) Oregon State University Tanguay Lab 120 Hour Post-fertilization zebrafish Assay for Touch Response (AID 2283667)
# Outline: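 Tropical 5D wild-type zebrafish embryos statically exposed to 120 hpf at 28°C, sealed and dark-covered, 0.64% DMSO final; touch response scored as present/absent by brightfield microscopy at 120 hpf. Trimethyltin chloride 5 uM positive control; dead embryos not scored.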
# [9] = Tanguay_ZF_120hpf_ActivityScore_legacy: (Legacy) Oregon State University Tanguay Lab 120 Hour Post-fertilization zebrafish Assay Score for Activity (AID 2283742)
# Outline: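 Dechorionated Tropical 5D embryos, one per well from 6 hpf, statically exposed to 120 hpf at 28 °C in 0.64% DMSO. Mortality and malformations scored binary by brightfield microscopy; activity score combines 18 endpoints, fitted positively versus DMSO.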
# [10] = CCTE_Simmons_CellTiterGLO_HEK293T: Viability Assessment in CCTE's Assays for Thyroperoxidase (TPO) Inhibition, Simmons Lab (AID 2283665);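 on AC50: cells exposed to compound for 24 h before readout; actives reduce ATP signal below DMSO vehicle meaning cytotoxicity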
# Outline: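 HEK293T cells in DMEM with 1% FBS were dosed with 8 concentrations (5 nM–87.5 uM final, 0.5% DMSO) for 24 hr at 37C; ATP content was read by CellTiter-Glo luminescence, loss-of-signal versus DMSO, three biological replicates.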
# [11] = STM_H9_OrnCyssISnorm_ratio: Stemina devTOX quickPredict H9 human embryonic stem cell (hESC)-based Assay for Ornithine (ORN):Cystine (CYSS) Ratio (AID 2283714)
# Outline: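 Undifferentiated H9 hESCs exposed 72 h, media and compound replaced every 24 h; final 24-h conditioned media deproteinized and analysed by UPLC-HRMS against C13 spike-ins. Value is the internal-standard-normalized ORN/CYSS ratio versus 0.1% DMSO.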
# [12] = STM_H9_OrnithineISnorm_perc: Stemina devTOX quickPredict H9 human embryonic stem cell (hESC)-based Assay for Ornithine (ORN) Metabolite Biomarker, Normalized (AID 2283712; active means hit-call score of the fitted dose curve at least 0.9, where 1 is the maximum; inactive means score below 0.9;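 further: ornithine released into spent medium during last day measured by mass spectrometry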)
# Outline: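 Undifferentiated pluripotent H9 hESCs were exposed to compound for 72h, with media and compound replaced every 24h. Ornithine in final 24-h conditioned media was measured by UPLC-HRMS, normalized to 13C-labeled spike-in standard and to median 0.1% DMSO control.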
# [13] = STM_H9_CystineISnorm_perc: Stemina devTOX quickPredict H9 human embryonic stem cell (hESC)-based Assay for Cystine (CYSS) Metabolite Biomarker, Normalized (AID 2283713; active means hit-call score of the fitted dose curve at least 0.9, where 1 is the maximum; inactive means score below 0.9)
# Outline: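 Undifferentiated H9 hESCs were exposed to compound for 72h, with medium and compound replaced every 24h. Final-24h conditioned medium was deproteinized and analyzed by UPLC-HRMS. Cystine EIC area was normalized to spiked C13 standard and 0.1% DMSO median.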
# [14] = target: zebrafish Estrogen Receptor (ESR1), esr1 (gene 259252) (UniProt P57717); test: ATG_zfER1_XSP1: Attagene TRANS-FACTORIAL Multi-Species (XSP1) HepG2 Assay for zebrafish Estrogen Receptor (ESR1) (AID 2283772)
# Sequence of zebrafish Estrogen Receptor (ESR1), esr1 (gene 259252) (P57717 whole entry, looked up, the tested form may be a part): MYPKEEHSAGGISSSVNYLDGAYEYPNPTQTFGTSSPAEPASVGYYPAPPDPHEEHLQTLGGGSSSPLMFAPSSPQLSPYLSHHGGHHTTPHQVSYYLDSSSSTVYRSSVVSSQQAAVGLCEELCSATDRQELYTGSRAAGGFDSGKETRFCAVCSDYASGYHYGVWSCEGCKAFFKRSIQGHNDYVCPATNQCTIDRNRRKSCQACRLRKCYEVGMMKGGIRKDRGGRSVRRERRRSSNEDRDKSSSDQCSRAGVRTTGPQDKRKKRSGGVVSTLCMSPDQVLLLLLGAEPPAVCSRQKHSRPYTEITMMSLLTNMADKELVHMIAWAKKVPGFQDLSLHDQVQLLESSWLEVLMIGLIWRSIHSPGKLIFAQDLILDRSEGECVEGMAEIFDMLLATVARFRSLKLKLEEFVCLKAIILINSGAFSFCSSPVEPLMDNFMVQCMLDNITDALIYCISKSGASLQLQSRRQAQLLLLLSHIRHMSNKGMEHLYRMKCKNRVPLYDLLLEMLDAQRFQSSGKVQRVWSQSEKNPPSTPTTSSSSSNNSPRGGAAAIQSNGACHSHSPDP
# Outline: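 Transfect HepG2 with GAL4-UAS multi-reporter constructs; treat 24 h (medium carries 3 nM 6-alpha-fluorotestosterone); extract RNA, reverse-transcribe, PCR-amplify, FAM-label, digest with HpaI; resolve by capillary electrophoresis and compare against DMSO baseline.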
# [15] = tested on: zebrafish Estrogen Receptor (ESR2B), gene 317733; test: ATG_zfER2b_XSP1: Attagene TRANS-FACTORIAL Multi-Species (XSP1) HepG2 Assay for zebrafish Estrogen Receptor (ESR2B) (AID 2283773)
# Outline: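 HepG2 cells transiently transfected with GAL4-UAS reporter units for chimeric zebrafish ER2b-Gal4, with 3 nM 6-alpha-fluorotestosterone present; reporter mRNA measured 24 h after dosing by RT-PCR and capillary electrophoresis, gain versus DMSO.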
# [16] = tested on: frog Estrogen Receptor (ESR2), gene 100174814; test: ATG_frER2_XSP1: Attagene TRANS-FACTORIAL Multi-Species (XSP1) HepG2 Assay for frog Estrogen Receptor (ESR2) (AID 2283774)
# Outline: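 HepG2 cells transiently transfected with GAL4-UAS reporter units expressing chimeric frog ER-Gal4; 3 nM 6-alpha-fluorotestosterone present. After 24 h dosing, reporter mRNA quantified by RT-PCR and capillary electrophoresis; gain-of-signal fitted relative to DMSO.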
# [17] = tested on: frog Estrogen Receptor (ESR1), gene 398734; test: ATG_frER1_XSP1: Attagene TRANS-FACTORIAL Multi-Species (XSP1) HepG2 Assay for frog Estrogen Receptor (ESR1) (AID 2283777)
# Outline: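 HepG2 cells transiently transfected with frog ER–GAL4 chimera and GAL4-UAS reporter, with 3 nM 6-alpha-fluorotestosterone present; 24 h dosing, reporter mRNA quantified by RT-PCR and capillary electrophoresis, gain of signal versus DMSO.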
# [18] = tested on: zebrafish Estrogen Receptor (ESR2A), gene 317734; test: ATG_zfER2a_XSP1: Attagene TRANS-FACTORIAL Multi-Species (XSP1) HepG2 Assay for zebrafish Estrogen Receptor (ESR2A) (AID 2283778)
# Outline: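 HepG2 cells transiently transfected with GAL4-UAS reporter units driven by a zebrafish ESR2A–Gal4 chimera; 24 h compound exposure with 3 nM 6-alpha-fluorotestosterone present. Reporter mRNA measured by RT-PCR with fluorescent capillary electrophoresis, fitted positive versus DMSO.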
# [19] = target: chicken Estrogen Receptor (ESR1), ESR1 (gene 396099) (UniProt P06212); test: ATG_chERa_XSP1: Attagene TRANS-FACTORIAL Multi-Species (XSP1) HepG2 Assay for chicken Estrogen Receptor (ESR1) (AID 2283779)
# Sequence of chicken Estrogen Receptor (ESR1), ESR1 (gene 396099) (P06212 whole entry, looked up, the tested form may be a part): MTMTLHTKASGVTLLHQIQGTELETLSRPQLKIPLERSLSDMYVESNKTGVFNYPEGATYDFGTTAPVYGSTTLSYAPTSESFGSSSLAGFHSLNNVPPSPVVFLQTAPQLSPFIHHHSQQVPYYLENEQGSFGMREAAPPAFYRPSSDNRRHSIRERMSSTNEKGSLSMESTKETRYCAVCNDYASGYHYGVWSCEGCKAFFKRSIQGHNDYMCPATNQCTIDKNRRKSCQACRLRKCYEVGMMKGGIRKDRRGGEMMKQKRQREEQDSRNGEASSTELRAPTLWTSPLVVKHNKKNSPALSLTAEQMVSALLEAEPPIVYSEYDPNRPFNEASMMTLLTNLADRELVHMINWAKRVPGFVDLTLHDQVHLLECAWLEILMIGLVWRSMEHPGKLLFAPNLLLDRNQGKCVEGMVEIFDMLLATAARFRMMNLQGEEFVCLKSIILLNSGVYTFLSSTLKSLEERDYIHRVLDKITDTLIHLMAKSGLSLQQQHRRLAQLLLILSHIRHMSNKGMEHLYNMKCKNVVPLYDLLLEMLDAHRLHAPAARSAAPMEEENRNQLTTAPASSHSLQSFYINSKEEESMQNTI
# Outline: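 HepG2 cells transiently transfected with GAL4-UAS reporter units for chimeric chicken ERα-Gal4, dosed 24 h with 3 nM 6-alpha-fluorotestosterone present. Reporter mRNA by RT-PCR and capillary electrophoresis; gain-of-signal fit versus DMSO.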
# [20] = target: Estrogen receptor (Homo sapiens) (UniProt P03372); test: ATG_hERa_XSP1: Attagene TRANS-FACTORIAL Multi-Species (XSP1) HepG2 Assay for human Estrogen Receptor (ESR1) (AID 2283780)
# Sequence of Estrogen receptor (Homo sapiens) (P03372 whole entry, looked up, the tested form may be a part): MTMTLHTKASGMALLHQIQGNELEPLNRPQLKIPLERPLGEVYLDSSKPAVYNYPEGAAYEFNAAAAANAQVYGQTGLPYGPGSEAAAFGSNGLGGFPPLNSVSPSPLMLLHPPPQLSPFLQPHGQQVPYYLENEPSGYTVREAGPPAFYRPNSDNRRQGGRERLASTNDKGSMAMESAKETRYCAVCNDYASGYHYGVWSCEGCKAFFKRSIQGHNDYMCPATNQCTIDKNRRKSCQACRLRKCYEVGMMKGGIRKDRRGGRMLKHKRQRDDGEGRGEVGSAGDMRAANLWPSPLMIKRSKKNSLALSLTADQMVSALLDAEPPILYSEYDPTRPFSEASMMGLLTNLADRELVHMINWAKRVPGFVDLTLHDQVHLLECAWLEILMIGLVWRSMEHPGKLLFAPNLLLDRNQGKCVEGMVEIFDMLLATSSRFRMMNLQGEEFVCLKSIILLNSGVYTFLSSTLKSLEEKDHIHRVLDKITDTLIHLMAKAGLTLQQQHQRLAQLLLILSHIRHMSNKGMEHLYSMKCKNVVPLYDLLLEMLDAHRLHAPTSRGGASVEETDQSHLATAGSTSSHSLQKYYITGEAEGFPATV
# Outline: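 HepG2 cells transiently transfected with GAL4-UAS reporter units and chimeric NR-Gal4 constructs; 24 h after dosing, reporter mRNA quantified by RT-PCR and capillary electrophoresis. Medium contained 3 nM 6-alpha-fluorotestosterone; activity fitted as gain-of-signal versus DMSO.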
smiles,measurement,setting,value
CC(C)(c1ccccc1)c1ccc(Nc2ccc(C(C)(C)c3ccccc3)cc2)cc1,AC50,[1],33.8 µM (active)
same,AC50,[2],86 µM (active)
same,AC50,[3],53.8 µM (active)
same,outcome,[4],inactive
same,AC50,[5],11.4 µM (active)
C1CNCCN1,outcome,[6],inactive
same,outcome,[7],inactive
same,outcome,[8],inactive
same,outcome,[9],inactive
same,outcome,[4],inactive
same,outcome,[5],inactive
O=c1c(O)c(-c2ccc(O)cc2O)oc2cc(O)cc(O)c12,AC50,[1],0.337 µM (active)
same,outcome,[10],inactive
same,AC50,[3],68.3 µM (active)
CCCCCCCCCCCCc1ccc(O)cc1,AC50,[1],26.2 µM (active)
same,AC50,[10],11.4 µM (active)
same,outcome,[3],inactive
same,AC50,[4],16.6 µM (active)
same,AC50,[5],16.6 µM (active)
Nc1ccc(C(=O)O)cc1,outcome,[6],inactive
same,outcome,[7],inactive
same,AC50,[1],3.19 µM (active)
same,outcome,[8],inactive
same,outcome,[9],inactive
CCCCC1C(=O)N(c2ccccc2)N(c2ccccc2)C1=O,AC50,[1],39.6 µM (active)
same,outcome,[10],inactive
same,outcome,[11],inactive
same,outcome,[2],inactive
same,outcome,[3],inactive
CCOC(=O)C1=NN(c2ccc(Cl)cc2Cl)C(C)(C(=O)OCC)C1 (stereo not drawn),outcome,[2],inactive
CC1(C)[C@@H]2CC[C@@]1(C)C(=O)C2,outcome,[12],inactive
same,outcome,[13],inactive
same,outcome,[4],inactive
same,outcome,[5],inactive
COC(=O)c1ccccc1C,outcome,[1],inactive
same,outcome,[10],inactive
same,outcome,[3],inactive
same,outcome,[5],inactive
CC(C)(C)NC(=O)[C@H]1CC[C@H]2[C@@H]3CC[C@H]4NC(=O)C=C[C@]4(C)[C@H]3CC[C@]12C,outcome,[2],inactive
same,outcome,[14],inactive
same,AC50,[15],67.2 µM (active)
same,AC50,[16],38.1 µM (active)
same,AC50,[4],78 µM (active)
same,outcome,[4],inactive
same,AC50,[5],50 µM (active)
same,outcome,[5],inactive
same,outcome,[17],inactive
same,outcome,[18],inactive
same,outcome,[19],inactive
same,outcome,[20],inactive
CCCCCCCCCC[N+](C)(CCCCCCCCCC)CCC[Si](OC)(OC)OC,AC50,[1],48.9 µM (active)
same,AC50,[10],16 µM (active)
same,AC50,[4],5.04 µM (active)
same,AC50,[5],16.1 µM (active)
CC(CCC(=O)O)(c1ccc(O)cc1)c1ccc(O)cc1,AC50,[1],18.3 µM (active)
same,outcome,[11],inactive
same,outcome,[3],inactive
same,AC50,[5],1.24 µM (active)
CC(C)c1ccc(O)c(C(C)C)c1,AC50,[1],29.7 µM (active)
same,AC50,[10],28.4 µM (active)
same,outcome,[2],inactive
same,outcome,[3],inactive
same,outcome,[4],inactive
c1ccc(Nc2cccc3ccccc23)cc1,AC50,[1],5.32 µM (active)
same,AC50,[10],28.4 µM (active)
same,AC50,[3],53.8 µM (active)
same,outcome,[4],inactive
same,AC50,[5],2.4 µM (active)
